Screens (PubChem BioAssay)
The full list was thinned out, with hits kept by preference.
Pf apPOL block: Pf-apPOL DNA polymerase inhibition. 210,000 compounds, 0.25% hits. AID 1794808. Recombinant Pf-apPOL, molecular beacon fluorescence, 1.5 h. inhibition, % at 10 µM
mHTT CaM bind: inhibitors of human mutant huntingtin-calmodulin interaction; 190,000 compounds, 3.6% hits; AlphaScreen His-mHTT/GST-CaM binding, luminescence; inhibition, % at 15 µM; P42858;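 also: 0% = both proteins with DMSO and 100% = one protein alone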
* = called active by the depositor; i = inactive; · = no result given; + = active, no number; ! = a repeat was not active. Rule as the data show it: active = inhibition above about 50%; inactive = the rest.

SMILES	Pf apPOL block	mHTT CaM bind
N#CC1=C(N)NC(SCC(=O)Nc2ccc(Br)cc2)=C(C#N)C12CCCCC2	-8	83*
CCN1C(=O)c2cccnc2Sc2cc(NC(=O)Cc3ccccc3F)ccc21	-1	7
CC(=O)N(C(C)=O)c1ncc2c([nH]c3ccccc32)c1C#N	-3	83*
COc1ccc(Cc2cnc(NC(=O)c3ccc(N4CCOCC4)c([N+](=O)[O-])c3)s2)cc1	-3	5
Cc1ccc(N2COc3cc4c(cc3C2)OCO4)cc1C	-1	18
OC(CN1CCN(c2ccccc2)CC1)Cn1c2ccccc2c2ccccc21 (stereo not drawn)	-5	12
COc1ccc(CNc2ccc(F)c(Cl)c2)cc1	13	-37
Clc1ccc(C2CC(c3ccc(Br)cc3)Nc3ncnn32)cc1 (stereo not drawn)	-6	59*
CCCCCCNC(=O)N1C/C=C\C(c2ccc(OC)cc2)N(Cc2ccc(F)cc2)C(=O)C1 (stereo not drawn)	-4	48
Cc1cccc2sc(NC(=O)CN(C)S(=O)(=O)c3ccc(Br)s3)nc12	1	92*
O=[N+]([O-])c1ccc2c(c1)C1C=CCC1C(c1ccc(F)cc1)N2 (stereo not drawn)	-3	14
N#CC(c1ccccc1O)N1N=C(c2ccccc2)CC1c1ccccc1 (stereo not drawn)	-6	92*
CCC(=O)NC(c1ccc(C(C)C)cc1)c1cc([N+](=O)[O-])c2cccnc2c1O (stereo not drawn)	-8	100*
Cc1ccccc1NC1=CC(=NS(=O)(=O)c2ccc(F)cc2)c2ccccc2C1=O	3	96*
CCC(=O)NCc1nc2c(n1CC)CN(S(=O)(=O)c1cccc(C)c1)CC2	-6	8
Cc1ccc(C)c(NC(=O)CSc2cccc3cccnc23)c1	-2	10
Cc1ccc(N=Cc2cc(Cl)cc([N+](=O)[O-])c2O)cc1	11	6
CCN(CC)C(=O)C1CCCN(Cc2ccc([N+](=O)[O-])o2)C1 (stereo not drawn)	-28	2
COc1ccc(C2CC(=O)Oc3c(C(CCN4CCCC(C)C4)c4cc(OC)c(OC)c(OC)c4)c(OC)cc(OC)c32)cc1 (stereo not drawn)	-6	61*
CN(C)Cc1c(O)ccc2c(-c3ccccc3)cc(=O)oc12	0	1
COc1ccc(SCC(=O)Nc2nc(-c3cccc([N+](=O)[O-])c3)cs2)cc1	-7	-15
CN(C)c1ccc(/C=C/C=N/NC2=NS(=O)(=O)c3ccccc32)cc1	·	+
Cc1ccc(N2CCN(S(=O)(=O)c3ccc(Cl)c(Cl)c3)CC2)nn1	-8	-10
Cc1ccc([N+](=O)[O-])cc1N=Cc1cccc([N+](=O)[O-])c1	-6	-4
CCOC(=O)C(C#N)=C1NC=CC=C1OC(C)=O	4	·
SMILES	Pf apPOL block	mHTT CaM bind
CCN(CC)CCC(c1cc(OC)c(OC)c(OC)c1)c1c(OC)cc(OC)c2c1OC(=O)CC2c1ccc(N(C)C)cc1 (stereo not drawn)	-6	69*
N[C@H](CC(=O)OCc1ccccc1)C(=O)OCc1ccccc1	1	·
COc1ccccc1-c1nc(C2CCN(C(=O)Cc3cccc4ccccc34)CC2)no1	-3	9
COc1cccc(OC)c1OCC(O)CN1CCN(c2cc(Cl)ccc2C)CC1 (stereo not drawn)	1	64*
Cc1ccccc1Cc1c(C)nc2c(C(=O)NC(C)C)cnn2c1C	-13	71*
Cc1ccc(S(=O)(=O)N=C2C=C(Nc3cccc(C(=O)O)c3)C(=O)c3ccccc32)c(C)c1	47	86*
COC(=O)C12CC3CC(CC(NC(=O)C4(c5ccccc5)CCOCC4)(C3)C1)C2	-2	3
NC(=O)c1c(N)sc2c1CCC2	-9	·
CC(C)(C)C1CCc2c(sc3c2C(=O)NC(c2ccccc2)N3)C1 (stereo not drawn)	-11	0
CC(C)(C)N=C1Nc2ccccc2CNC12CCN(C(=O)Cc1ccccc1F)C2 (stereo not drawn)	-10	53*
CNC(=O)N1CCCC(c2cccc(C(=O)NCCCOC)c2)C1 (stereo not drawn)	-7	-12
COc1ccc(C2CC(c3ccc(Cl)cc3)Nc3nc(N)nn32)cc1OC (stereo not drawn)	-9	7
COc1ccc2c(c1)C(C)=CC(C)(C)N2C(=O)CSc1nccn1C	2	7
COc1ccc(-c2ncc3c(n2)CCN(C(=O)c2ccc(Br)o2)C3)cc1	9	-6
O=C1C=CC(=O)C(C2=C3C(=O)N(CCc4c[nH]c5ccccc45)CC(=O)N3CCC2)=C1	-3	63*
COc1ccc(C)cc1NC(=O)N1CCCC2(C1)Nc1ccccc1NC2=NC(C)(C)C (stereo not drawn)	0	72*
O=C(C1CCCC1)N1CCCC(c2ccnc(Nc3cccc(F)c3)n2)C1 (stereo not drawn)	-7	13
O=C(NCc1ccccc1)C1CC1(c1ccccc1)c1ccccc1 (stereo not drawn)	0	-10
Cc1csc(-c2cc(S(=O)(=O)NC(C)(C)C)c(C)n2C)n1	1	-8
Cc1nc([N+](=O)[O-])c2n1CC(c1ccccc1)=NN2c1ccc([N+](=O)[O-])cc1	-4	58*
COC(=O)C1=C(C(=O)OC)SC2(S1)C(C(=O)OC)=C(C(=O)OC)SC1=C2c2cc(OC)ccc2NC1(C)C	·	63*
CCC(=O)N1CCN(S(=O)(=O)c2ccc(C)cc2)C1c1ccc(N(C)C)cc1 (stereo not drawn)	-9	18
CCOc1ccc(NC(=O)CSc2nc3ccc([N+](=O)[O-])cc3[nH]2)cc1	-14	9
CCOc1cc(C=C(C#N)C#N)ccc1Oc1ccc([N+](=O)[O-])cc1[N+](=O)[O-]	-5	22
CNC(=O)N1CCCC(c2cccc(C(=O)N3CCN(c4cccc(C)c4C)CC3)c2)C1 (stereo not drawn)	-9	64*
SMILES	Pf apPOL block	mHTT CaM bind
Cc1cc(NC(=O)C2CCN(C(=O)c3ccc(Cn4ccnc4)cc3)CC2)no1	3	-10
COc1ccc(-c2csc(=Nc3ccccc3)n2CCO)cc1	-5	45
COc1ccc(C(C(=O)Nc2ccc3c(c2)OCO3)N(C)C(=O)CNC(C)=O)cc1 (stereo not drawn)	-4	2
O=C(c1ccc(OCC2CCCN(C(=O)c3ccsc3)C2)cc1)N1CCCC1 (stereo not drawn)	6	6
COc1ccc(N2CCN(c3ncc4c(n3)CCN(Cc3ccccc3C)C4)CC2)cc1	-2	10
CC(C)(C)OC(=O)N1CCC(CNS(=O)(=O)c2ccc3c(c2)OCCO3)CC1	63*!	·
Cc1nn(CCC(=O)N(C)Cc2cnn(C)c2)c(C)c1Cl	·	-2
Cn1ccc2c(N(Cc3ccccc3)Cc3ccccc3)cc3c(c21)C1CCC3O1 (stereo not drawn)	4	43
COc1cc(C(c2cc3c(cc2O)OCO3)N2CCOCC2)cc(OC)c1OC (stereo not drawn)	·	26
CN(C)CC1CN(C(=O)c2ccc3c(c2)OCO3)CC12CCOCC2 (stereo not drawn)	-2	-7
COc1cc(CN2CCc3c([nH]c4ccccc34)C2)c([N+](=O)[O-])cc1OC	-3	66*
O=C(CCc1ccccc1)N1CCc2c(nc3cc[nH]n3c2=O)C1	-5	-3
O=C(Nc1ccc(C(F)(F)F)cc1[N+](=O)[O-])O[C@H]1[C@H](Cc2ccccc2)NS(=O)(=O)[C@H]2C[C@@H]3C=C[C@]12O3	-5	65*
CCC(C)NC(=O)c1cn(-c2ccc(Cl)cc2)nn1 (stereo not drawn)	-3	-9
CC(C)Cn1cc2c3c(cccc31)CN(C(=O)c1cnccn1)CC2	-2	19
COc1ccc(C2=NN(C(=O)CN3CCCCC3)C(c3ccccc3F)C2)cc1 (stereo not drawn)	-8	69*
CCOC(=O)c1ccc(-n2sccc2=O)cc1	96*	·
COC1=CC(=Cc2c(N)n3nc(-c4ccccc4C)sc3nc2=O)C=CC1=O	-1	57*
